According to PubChem BioAssay (EPA / NIEHS):
Several values for one entry are separate records, joined by “and”; a condition that tells them apart may be missing. Equal entries are not always repeated. Where a structure was tested more than once in an assay, its records may differ in their call. Activity calls are given as the source filed them. Rule for the calls: active = hit-call score of the fitted dose curve at least 0.9, where 1 is the maximum; inactive = score below 0.9.

Legend:
[1] = read-out: CD69, CD69 (gene 969); test: BSK_IMphg_CD69: BioMAP Diversity Plus: IMphg Assay for CD69 Biomarker Activity (AID 2284257); settings: primary human endothelial cells with macrophages
Summary of the method: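 Readout is ELISA for CD69 in primary human venular endothelial cell/macrophage co-culture, taken at 24 h post-dosing. SRB staining of parallel cultures gauged overt cytotoxicity; signal increase versus DMSO defined activity.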

[2] = read-out: Eotaxin 3, CCL26 (gene 10344); test: BSK_BF4T_Eotaxin3: BioMAP Diversity Plus: BF4T Assay for Eotaxin 3 Biomarker Activity (AID 2284258); settings: primary human bronchial epithelial cells with fibroblasts
Summary of the method: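 ELISA measurement of Eotaxin-3 after 24 h chemical exposure in a bronchial epithelial/dermal fibroblast co-culture, with DMSO as baseline. Parallel SRB staining (0.1% SRB after 10% TCA fixation, 560 nm) flagged overt cytotoxicity.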

[3] = read-out: Monocyte Chemoattractant Protein-1 (MCP1), CCL2 (gene 6347); test: BSK_BF4T_MCP1: BioMAP Diversity Plus: BF4T Assay for Monocyte Chemoattractant Protein-1 (MCP1) Biomarker Activity (AID 2284259); settings: primary human bronchial epithelial cells with fibroblasts
Summary of the method: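 MCP-1 ELISA readout taken 24 h after dosing in the BF4T system (bronchial epithelial cells plus dermal fibroblasts). Parallel SRB total-protein staining flagged cytotoxicity; DMSO served as baseline, positive fitting direction.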

[4] = read-out: Intercellular Adhesion Molecule 1 (ICAM1), ICAM1 (gene 3383); test: BSK_BF4T_ICAM1: BioMAP Diversity Plus: BF4T Assay for Intercellular Adhesion Molecule 1 (ICAM1) Biomarker Activity (AID 2284260); settings: primary human bronchial epithelial cells with fibroblasts
Summary of the method: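 ICAM-1 levels measured by ELISA after 24 h chemical treatment of bronchial epithelial cell/dermal fibroblast co-cultures, read against DMSO baseline. Overt cytotoxicity checked in parallel cultures by sulforhodamine B staining.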

[5] = read-out: Interleukin-8 (IL8), CXCL8 (gene 3576); test: BSK_MyoF_IL8: BioMAP Diversity Plus: MyoF Assay for Interleukin-8 (IL8) Biomarker Activity (AID 2284261); settings: primary human lung fibroblasts
Summary of the method: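 Human lung fibroblast (MyoF system) cultures dosed for 24 h, then IL-8 measured by ELISA. Response taken relative to DMSO; parallel SRB total-protein staining for cytotoxicity.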

[6] = read-out: CD90, THY1 (gene 7070); test: BSK_BF4T_CD90: BioMAP Diversity Plus: BF4T Assay for CD90 Biomarker Activity (AID 2284262); settings: primary human bronchial epithelial cells with fibroblasts
Summary of the method: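 CD90 levels by ELISA after 24 h treatment of human bronchial epithelial cell/dermal fibroblast cultures, analysed versus DMSO. Overt cytotoxicity checked in parallel cultures by sulforhodamine B staining.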

[7] = read-out: Matrix Metallopeptidase 1 (MMP1), MMP1 (gene 4312); test: BSK_MyoF_MMP1: BioMAP Diversity Plus: MyoF Assay for Matrix Metallopeptidase 1 (MMP1) Biomarker Activity (AID 2284268); settings: primary human lung fibroblasts
Summary of the method: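 Human lung fibroblast primary cells; MMP1 measured by ELISA 24 h after dosing, fitted in the positive direction relative to DMSO. Parallel SRB staining (0.1%, after 10% TCA fixation, 560 nm) assesses overt cytotoxicity.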

[8] = read-out: TIMP metallopeptidase inhibitor 1 (TIMP1), TIMP1 (gene 7076); test: BSK_MyoF_TIMP1: BioMAP Diversity Plus: MyoF Assay for TIMP metallopeptidase inhibitor 1 (TIMP1) Biomarker Activity (AID 2284269); settings: primary human lung fibroblasts
Summary of the method: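 Fibroblasts from human lung are dosed with chemical, cultured 24 h, and assayed for TIMP-1 by ELISA. Increases over the DMSO baseline are scored, with SRB total-protein staining run in parallel for cytotoxicity.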

[9] = read-out: Matrix Metallopeptidase 1 (MMP1), MMP1 (gene 4312); test: BSK_BF4T_MMP1: BioMAP Diversity Plus: BF4T Assay for Matrix Metallopeptidase 1 (MMP1) Biomarker Activity (AID 2284270); settings: primary human bronchial epithelial cells with fibroblasts
Summary of the method: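 MMP-1 quantified by ELISA in primary human bronchial epithelial/dermal fibroblast co-cultures, 24 hours post-dosing, with DMSO as baseline; parallel sulforhodamine B staining (560 nm) tracks overt cytotoxicity.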

[10] = read-out: Plasminogen Activator Inhibitor-1 (PAI1), SERPINE1 (gene 5054); test: BSK_BF4T_PAI1: BioMAP Diversity Plus: BF4T Assay for Plasminogen Activator Inhibitor-1 (PAI1) Biomarker Activity (AID 2284273); settings: primary human bronchial epithelial cells with fibroblasts
Summary of the method: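 PAI-1 levels quantified by ELISA 24 h post-dosing in bronchial epithelial cell plus dermal fibroblast cultures. Signal gain referenced to DMSO baseline. Sulforhodamine B total-protein staining of parallel wells checked cytotoxicity.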

[11] = BSK_BF4T_SRB: Viability Assessment in the BioMAP Diversity Plus: BF4T Assay (AID 2284274); settings: primary human bronchial epithelial cells with fibroblasts;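 for AC50: measured 24 h after compound addition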
Summary of the method: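 Cytotoxicity measured as total protein: cells fixed with 10% TCA, stained with 0.1% SRB, read at 560 nm. Bronchial epithelial/dermal fibroblast co-culture, 24 h after dosing, with positive-direction fitting relative to DMSO.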

[12] = read-out: Matrix Metallopeptidase 9 (MMP9), MMP9 (gene 4318); test: BSK_BF4T_MMP9: BioMAP Diversity Plus: BF4T Assay for Matrix Metallopeptidase 9 (MMP9) Biomarker Activity (AID 2284276); settings: primary human bronchial epithelial cells with fibroblasts
Summary of the method: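 MMP-9 levels were measured by ELISA after 24 h exposure of bronchial epithelial cell/dermal fibroblast co-cultures, with DMSO as baseline. Parallel cultures were stained with 0.1% SRB after TCA fixation, read at 560 nm, to flag overt cytotoxicity.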

[13] = read-out: Interleukin-8 (IL8), CXCL8 (gene 3576); test: BSK_IMphg_IL8: BioMAP Diversity Plus: IMphg Assay for Interleukin-8 (IL8) Biomarker Activity (AID 2284277); settings: primary human endothelial cells with macrophages
Summary of the method: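 IL-8 levels were measured by ELISA 24 h after dosing in primary human venular endothelial cell–macrophage cultures, referenced to DMSO; parallel SRB staining monitored overt cytotoxicity.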

[14] = read-out: Intercellular Adhesion Molecule 1 (ICAM1), ICAM1 (gene 3383); test: BSK_BE3C_ICAM1: BioMAP Diversity Plus: BE3C Assay for Intercellular Adhesion Molecule 1 (ICAM1) Biomarker Activity (AID 2284278); settings: primary human bronchial epithelial cells
Summary of the method: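 ELISA read-out of ICAM-1 on human lung bronchial epithelial primary cells, 24 h post-dosing; positive-direction curve fit, DMSO = baseline. SRB total-protein staining of parallel cultures flagged overt cytotoxicity.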

[15] = read-out: Interleukin-8 (IL8), CXCL8 (gene 3576); test: BSK_BE3C_IL8: BioMAP Diversity Plus: BE3C Assay for Interleukin-8 (IL8) Biomarker Activity (AID 2284280); settings: primary human bronchial epithelial cells
Summary of the method: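 Measured at 24 h after treatment, IL-8 from human primary bronchial epithelial cells is determined by ELISA, and the response is modelled as increasing relative to DMSO negative control.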

[16] = read-out: Epidermal growth factor receptor (EGFR), EGFR (gene 1956); test: BSK_BE3C_EGFR: BioMAP Diversity Plus: BE3C Assay for Epidermal growth factor receptor (EGFR) Biomarker Activity (AID 2284281); settings: primary human bronchial epithelial cells
Summary of the method: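 Measured 24 h after dosing in primary human bronchial epithelial cultures, EGFR was read by ELISA; gain of signal over DMSO control defined activity.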

[17] = read-out: Matrix Metallopeptidase 9 (MMP9), MMP9 (gene 4318); test: BSK_BE3C_MMP9: BioMAP Diversity Plus: BE3C Assay for Matrix Metallopeptidase 9 (MMP9) Biomarker Activity (AID 2284283); settings: primary human bronchial epithelial cells
Summary of the method: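 Human primary bronchial epithelial cells exposed 24 h to compound. MMP9 quantified by ELISA. SRB total-protein staining of parallel cultures assesses cytotoxicity. Positive-direction fit relative to DMSO.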

[18] = read-out: Plasminogen activator inhibitor-1 (PAI1), SERPINE1 (gene 5054); test: BSK_CASM3C_PAI1: BioMAP Diversity Plus: CASM3C Assay for Plasminogen activator inhibitor-1 (PAI1) Biomarker Activity (AID 2284284); settings: primary human coronary artery smooth muscle cells
[19] = read-out: Monocyte Chemoattractant Protein-1 (MCP1), CCL2 (gene 6347); test: BSK_hDFCGF_MCP1: BioMAP Diversity Plus: hDFCGF Assay for Monocyte Chemoattractant Protein-1 (MCP1) Biomarker Activity (AID 2284285); settings: primary human foreskin fibroblasts
Summary of the method: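 MCP-1 ELISA readout was taken 24 hours after dosing primary human dermal fibroblasts in the hDFCGF system, with DMSO as baseline. Parallel sulforhodamine B staining of total protein tracked overt cytotoxicity.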

[20] = read-out: Vascular cell adhesion molecule 1 (VCAM1), VCAM1 (gene 7412); test: BSK_IMphg_VCAM1: BioMAP Diversity Plus: IMphg Assay for Vascular cell adhesion molecule 1 (VCAM1) Biomarker Activity (AID 2284286); settings: primary human endothelial cells with macrophages
Summary of the method: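 ELISA read-out of VCAM-1 on venular endothelial cell/macrophage co-cultures at 24 h post-treatment, with DMSO as baseline and positive-direction fitting. Parallel sulforhodamine B total-protein staining (560 nm) served as the overt cytotoxicity measure.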

Measured: AC50

O=C(CC(=O)C(F)(F)C(F)(F)C(F)(F)F)c1cccs1
inactive: [5] | [6] | [7] | [8] | [13] | [18] | [19]
active: [1] 30 µM | [2] 12.8 µM and 13 µM | [3] 22.9 µM and 10.9 µM | [4] 20 µM and 18.8 µM | [6] 9.69 µM | [9] 19.3 µM and 17 µM | [10] 16.9 µM and 15.5 µM | [11] 23.9 µM and 26.7 µM | [12] 28.8 µM and 22.4 µM | [13] 22.4 µM | [14] 42.2 µM and 35.1 µM | [15] 48.2 µM and 55.2 µM | [16] 30 µM and 20.5 µM | [17] 18.5 µM | [20] 50.5 µM and 43.4 µM

CCCCC(CC)C(=O)OCCOCCOCCOCCOC(=O)C(CC)CCCC (stereo not drawn)
inactive: [5] | [7] | [8]

O=P(O)(O)CCC(F)(F)C(F)(F)C(F)(F)C(F)(F)C(F)(F)C(F)(F)F
inactive: all assays above

O=C(NO)c1ccccc1
inactive: [5] | [7] | [8]
